Only some compounds are listed: those with a hit (about 5.5% of all), similar ones and a draw of the others.
uPA surface inh – cell surface uPA generation inhibition; cell surface uPA generation assay, qHTS; Potency, µM (doses to about 38.3 µM), inactives show at the highest dose activity change, negative = inhibition, most hits filed as inhibitors; AID 540303; 330,000 compounds, 0.31% hits; active = well fitted inhibition curve with a large enough effect; inconclusive = small, poorly fitted or top-dose-only effect; inactive = no such curve, though single readings can be large or run the other way; tested in mouse RAW 264.7 cells; note: % is set by controls: 0 for no effect and ±100 for the full control effect; nearly all actives have a fitted effect of over 55% in size
a7 integrin act – activates integrin-mediated alleviation for muscular dystrophy | alpha7betagal myoblasts, beta-gal FDG fluorescence, 48 h | Potency, µM (top dose mostly 38.3 µM), inactives show at the highest dose activation, hits mostly activators | 350,000 compounds, 0.064% hits | AID 624291;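 note: 100% = response of the positive control SU9516; nearly all actives have a fitted effect of over 60% in size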
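alpha7betagal+/- myoblasts (passage 13, 250/well) treated 48 h at 37C with compounds at 1:260 dilution of DMSO stock. Lysed, then beta-galactosidase activity read as FDG fluorescence (ex 480/em 540) after 30 min, with pre-read for autofluorescence.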
RORgamma inh – blocks mouse ROR gamma transcriptional activity | Drosophila S2 Gal4-RORgamma UAS-luciferase reporter, 20 h | Potency, µM (top dose mostly 53.6 µM), for the others: at the top dose activity change, negative = inhibition, usual class: inhibitors | 310,000 compounds, 5.4% hits | AID 2551; note: % is set by controls: 0 for no effect and ±100 for the full control effect; nearly all actives have a fitted effect of over 60% in size
Target sequence (P51450 whole entry, looked up, the tested form may be a part): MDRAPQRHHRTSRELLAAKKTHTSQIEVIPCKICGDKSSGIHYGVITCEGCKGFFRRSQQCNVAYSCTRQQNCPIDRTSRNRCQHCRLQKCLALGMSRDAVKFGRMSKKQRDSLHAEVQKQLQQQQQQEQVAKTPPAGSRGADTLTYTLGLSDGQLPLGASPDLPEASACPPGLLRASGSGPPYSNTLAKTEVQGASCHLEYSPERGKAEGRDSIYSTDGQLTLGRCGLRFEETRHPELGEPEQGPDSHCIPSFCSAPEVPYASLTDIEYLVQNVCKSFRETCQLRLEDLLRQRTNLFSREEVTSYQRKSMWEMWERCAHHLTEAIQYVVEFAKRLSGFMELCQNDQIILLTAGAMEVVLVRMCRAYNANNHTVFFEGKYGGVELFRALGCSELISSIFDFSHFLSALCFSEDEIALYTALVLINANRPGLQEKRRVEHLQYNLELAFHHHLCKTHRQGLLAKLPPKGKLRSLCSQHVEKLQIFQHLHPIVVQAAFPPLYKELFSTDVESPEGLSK
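ROR gamma transcriptional activity was tracked as Gal4-UAS luciferase output in stably transfected Drosophila Schneider cells, with compound added 1 hr before 700 uM copper sulfate induction and a 20 hr ambient-temperature incubation.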
Mito fusion act – inhibitors of mitochondrial division or activators of mitochondrial fusion. Potency, µM (top dose mostly 46.1 µM), for the others: at the top dose growth rescue (activation), usual class: activators. S. cerevisiae fusion-defective mutant growth rescue, CellTiterGlo 48 h. AID 485298. 320,000 compounds, 0.23% hits; note: % of control where 0% means no effect; nearly all actives have a fitted effect of over 45% in size
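Read-out: ATP-based luminescence (CellTiterGlo, 10 min ambient) reporting growth of fusion-defective ts yeast after 48 hours at 37C on glycerol/ethanol YPEG medium in the presence of compound.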
BCR signal inh – chronic active BCR signaling inhibition | 340,000 compounds, 0.05% hits | ABC-DLBCL IkBa-CBG/CBR reporter, luminescence ratio, 4 h | Potency, µM (doses to about 46.1 µM), for inactives: top-dose activity change, negative = inhibition, usual class: inhibitors; active = well fitted inhibition curve with a large enough effect in the signal ratio, with a control signal flat, not every such curve was filed as active; inconclusive = small, poorly fitted or top-dose-only effect, or effect the other way, or a change in a side signal; the % refers to the signal ratio;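 note: plate controls were basal doxycycline-induced cells for no effect and cells given 10 µM MG132 for full effect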
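Compounds up to 46 uM were incubated four hours with TMD8 cells whose green CBG68 luciferase is fused to IkappaBalpha; red CBR luminescence normalised the signal, and concentration-effect curves were fitted to fusion, red and ratio data.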
VP16 counter – inhibits Gal4-VP16 luciferase reporter, ROR gamma counter-screen. Drosophila S2 Gal4-VP16 UAS-luciferase, luminescence, 20 h. Potency, µM (top dose mostly 53.6 µM), for inactives: at the top dose activity, negative = inhibition, actives largely listed as inhibitors. 310,000 compounds, 3.5% hits;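 note: Gal4-VP16 expression switched on by copper sulfate through the metallothionein promoter; % is set by controls: 0 for no effect and ±100 for the full control effect; nearly all actives have a fitted effect of over 50% in size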
Active calls of the source: *; u = inconclusive; x = not tested or not shown; [ ] = remark or other dose. Unless noted, calls come from the whole dose curve; as a rule, active = well fitted curve in the direction sought with a large enough effect; inconclusive = small, poorly fitted or top-dose-only effect, or another doubt; inactive = no such curve, though single readings can be large; an effect the other way counts as inactive or inconclusive. Potency is the fitted concentration of half-maximal effect.

SMILES	uPA surface inh	a7 integrin act	RORgamma inh	Mito fusion act	BCR signal inh	VP16 counter
CCN1C/C(=C/c2cccc([N+](=O)[O-])c2)C(=O)/C(=C/c2cccc([N+](=O)[O-])c2)C1	-5%	-66%	4µM*	16%	u	3.5µM*
CC(C)(C)OC(=O)CNC(=O)c1[nH]cnc1C(=O)NCC(=O)OCc1ccccc1	11%	7%	u	1%	3%	6%
O=C1C(=O)N(CCS(=O)(=O)c2ccccc2)c2ccc(Cl)cc21	u	-53%	10%	0%	u	3%
COc1ccc(-n2ccc(=O)c(C(=O)O)n2)c(OC)c1	4%	9%	-9%	2%	1%	4%
CC(=O)c1cccc(Nc2ncnc3ccc(Br)cc23)c1	-2%	u	3%	4%	u	7%
CC(=O)C1=C(C)N(Cc2ccco2)C(=O)N[C@@H]1c1ccccc1	x	x	-4%	x	x	-4%
CCNc1nc(NCC)nc(N/N=C/c2ccccc2)n1	-7%	-24%	14µM*	-16%	-3%	-10%
O=C(CCN1C(=O)/C(=C/c2cccs2)SC1=S)Nc1ccccn1	-6%	-50%	u	7%	u	0%[10 µM]
CCc1cccc(N=c2c([N+](=O)[O-])nn(-c3ccc(Cl)cc3)n2O)c1	-13%	-1%	-3%	18µM*	10%	-4%
Cc1cccc(/C=C\c2ccccc2)n1	x	x	u	x	x	-6%
CCN(CC)CC#CCC(O)(c1ccccc1)C1CCCCC1 (stereo not given)	-1%	-35%	20%	-4%	u	28%
CCCn1c(Cc2ccccc2)n[nH]c1=S	-3%	-1%	16µM*	-12%	-10%	u
CO[C@@H](CCO)C[C@H]1O[C@H](C(=O)OC(C)C)CC[C@@H]1C	x	x	0%	x	x	-14%
CCCCCOc1ccc(Br)cc1/C(C)=N/NC1=NCCN1	-17%	-51%	2.5µM*	0%	u	u
COCCNC(=S)NNC(=O)c1cc(-c2cccnc2)nc2ccccc12	-6%	15%	13µM*	-3%	3%	u
Nc1ccc(/C=C/c2ccc(N)cc2S(=O)(=O)O)c(S(=O)(=O)O)c1	x	x	25%	x	x	-12%
CN1CCN(Cc2cc(COCc3ccccc3)c3cccnc3c2O)CC1	-12%	-46%	2µM*	-5%	u	1.3µM*
O=C(Nc1nc2ccccc2s1)c1ccc([N+](=O)[O-])o1	-5%	-4%	-24%	8%	u	0%
CC(=O)Oc1c(C)cc(Cl)cc1C(=O)Nc1ccc([N+](=O)[O-])cc1Cl	u	-55%	1µM*	-20%	u	1µM*
CSc1nsc(SCC(=O)Nc2ccc(C(C)=O)cc2)n1	x	u	0%	1%	u	17%
COc1ccc(C2=Nn3c(nnc3-c3cc(OC)cc(OC)c3)SC2)cc1	x	x	-8%	x	x	-24%
Cc1ccc(C)c(-n2[nH]c3c4c(ccc3c2=O)C(=O)c2ccccc2C4=O)c1	0%	4%	6.3µM*	1%	0%	-23%
C[C@H](NC(=O)c1nc[nH]c1C(=O)NC1CCN(C(=O)OC(C)(C)C)CC1)C(=O)OC(C)(C)C	-12%	-33%	u	-4%	0%	11µM*
Cc1sc2ncnc(NCC(c3ccccc3)N(C)C)c2c1C (stereo not given)	-3%	-51%	-10%	-11%	7%	20%
O=C(COC(=O)c1cncc(Br)c1)NC1CCCCC1	1%	-20%	-17%	-1%	-23%	11%
COc1cc(C(=O)O/N=C2\C=CC(=O)C(C)=C2)cc(OC)c1OC	10%	-67%	5µM*	-4%	u	5.6µM*
CC(C)(C)OC1NS(=O)(=O)OCC1NCOC(Cl)(Cl)Cl (stereo not given)	-15%	8%	10µM*	-1%	4%	22µM*
